# Records with an inconclusive call do not appear. Unmarked numbers belong to inactive results. Calls follow the shape of the dose curve; as a rule, active = well fitted cell-killing curve with a large enough effect; inconclusive = small, poorly fitted or top-dose-only effect, or effect the other way; inactive = flat fitted curve, though single readings scatter.
# System: CASKI
# Experiment: Primary qHTS to identify gynecologic anti-cancer compounds using libraries of approved drugs and bioactive compounds (AID 1345084); also: nearly all actives have a fitted effect of over 55% in size
# Conditions: Gynecologic cancer cell panel viability, ATPlite luminescence, 48 h; series mostly up to 57.5 µM; activity change, negative = cytotoxicity: at the top concentration
# Outline: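 Cell viability after 48 h drug treatment, ATPlite luminescence readout; five doses.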
# % is scaled to controls: 0 for no effect and ±100 for the full control effect.
row,SMILES,"activity change, negative = cytotoxicity"
1,Nc1nc(Nc2ccc(S(N)(=O)=O)cc2)n(C(=S)Nc2c(F)cccc2F)n1,-4.12%
2,CS(=O)(=O)c1ccc(-c2nnc(/C=C/c3nnc(-c4ccc(C#N)cc4)o3)n2-c2ccccc2Cl)nc1,-0.237%
3,Cc1ccc(-c2ccc3c(ccc4sc5c(c43)NC[C@@H](C)NC5=O)n2)cn1,-0.922%
4,C[C@@H]1O[C@@H](O[C@H]2[C@H](O)[C@@H](O[C@@H]3O[C@H](CO)[C@@H](O)[C@H](O[C@@H]4O[C@H](CO)[C@@H](O)[C@H](O)[C@H]4O)[C@H]3O)[C@H](O[C@H]3CC[C@@]4(C)C(=CC[C@@H]5C4CC[C@@]4(C)C5C[C@@H]5OC6(CC[C@@](C)(CO[C@@H]7O[C@H](CO)[C@@H](O)[C@H](O)[C@H]7O)O6)[C@@H](C)[C@@H]54)C3)O[C@@H]2CO)[C@H](O)[C@H](O)[C@H]1OC1OC(CO)C(O)C(O)C1O (stereo not given in full),-16.9% [at 6.55 µM]
5,CC(C)[C@H]1CC[C@@]2(O)COC(=O)[C@H]2[C@@H]1/C=C(\CO)C(=O)O,9.33%
6,FC(F)(F)c1cc(-c2ncn(/C=C\c3nnco3)n2)cc(C(F)(F)F)c1,-0.368%
7,CC(C)NCC(C(=O)N1CCN(c2ncnc3c2C(C)CC3O)CC1)c1ccc(Cl)cc1 (stereo not given),-19.1%
8,O=C1NC(=O)C(c2cn3c4c(cccc24)CCC3)C1c1c[nH]c2ccccc12 (stereo not given),-24.6%
9,CC1C(OC(=O)c2ccccc2)C(O)C2C(C(=O)O)=COC(OC3OC(CO)C(O)C(O)C3O)C12 (stereo not given),26.1% [at 25.3 µM]
10,CC(C)(C)CCN1C[C@@H]2C(CNC(=O)c3cc(Cl)cc(Cl)c3)[C@@H]2C1 (stereo not given in full),1.45%

# Source: PubChem BioAssay (NCATS)
